# Measured values as given in PubChem BioAssay AID2551 (National Center for Advancing Translational Sciences (NCATS), 2010).
# In all, about 310,000 compounds went through this assay and about 17,000 (5.5%) were called active. Inconclusive results (about 11%) are left out. The call rests on the fitted dose curve; in most records, active means well fitted inhibition curve with a large enough effect; inconclusive means small, poorly fitted or top-dose-only effect, or effect the other way; inactive means no such curve, though single readings can be large or run the other way. What follows is part of a selection rich in actives, with near analogues and random picks from the rest. Where a call stands in place of a potency, no number is given.
# Target: Nuclear receptor ROR-gamma (Mus musculus) (UniProt P51450)
# Sequence (P51450 whole entry, looked up): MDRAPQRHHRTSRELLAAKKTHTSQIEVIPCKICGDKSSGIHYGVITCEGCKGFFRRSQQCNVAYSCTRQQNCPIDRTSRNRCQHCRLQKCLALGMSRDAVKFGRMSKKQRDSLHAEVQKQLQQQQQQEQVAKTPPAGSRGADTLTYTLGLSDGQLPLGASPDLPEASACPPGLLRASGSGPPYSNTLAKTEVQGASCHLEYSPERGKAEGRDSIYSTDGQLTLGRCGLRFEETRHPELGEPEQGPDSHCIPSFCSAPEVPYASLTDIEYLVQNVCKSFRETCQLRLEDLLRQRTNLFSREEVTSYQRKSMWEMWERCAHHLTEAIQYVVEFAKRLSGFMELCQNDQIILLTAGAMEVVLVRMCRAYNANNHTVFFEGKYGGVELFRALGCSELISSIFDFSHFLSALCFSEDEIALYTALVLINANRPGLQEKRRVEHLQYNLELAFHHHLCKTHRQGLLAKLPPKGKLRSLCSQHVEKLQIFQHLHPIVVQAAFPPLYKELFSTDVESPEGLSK
# Assay: qHTS for inhibitors of ROR gamma transcriptional activity; further: nearly all actives have a fitted effect of over 60% in size
# Details: Drosophila S2 Gal4-RORgamma UAS-luciferase reporter, 20 h; series mostly up to 53.6 µM
# How it was run: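 Compounds are pin-transferred onto Drosophila Schneider cells expressing a copper-inducible Gal4–ROR gamma transactivation domain fusion. After 1 hr, copper sulfate is added to 700 uM final; luciferase is read 20 hr later.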
# Potency means the concentration at half of the fitted maximal effect.
Structure (SMILES),Potency,"activity change, negative = inhibition"
Cc1nn(-c2ccccc2)c2c1c(C)c(CCC(=O)NCC1CCCO1)c(=O)n2C (stereo unspecified),inactive,
Cc1ncoc1C(=O)N1CCCC(C(=O)c2ccc3c4c(cccc24)CC3)C1 (stereo unspecified),inactive,
COc1ccc(CNC(=O)c2c[nH]c3c(OC)cc(OC)cc3c2=O)cc1,inactive,
N#C/C=C/N1CCN(Cc2ccc3c(c2)OCO3)CC1,inactive,
COc1ccccc1-c1nnc(NC(=O)c2cccc(N3C(=O)CCC3=O)c2)o1,11.2 µM (active),
Oc1c(C(c2ccccn2)N2CCOCC2)ccc2cccnc12 (stereo unspecified),1.26 µM (active),
O=C(N/N=C/c1ccco1)c1ccc(C(=O)N/N=C/c2ccco2)o1,inactive,
Cn1c(CCCOc2ccc(Cl)cc2Cl)n[nH]c1=S,6.31 µM (active),
O=C(Nc1ccccc1-c1ccccc1)c1ccccc1[N+](=O)[O-],inactive,
CCOC(=O)c1cc(C)nc(S(C)(=O)=O)c1C#N,8.91 µM (active),
Cc1ccccc1NC(=O)c1cc(S(=O)(=O)Nc2cccc(C(=O)O)c2)ccc1Cl,inactive,
CC1=C(C(=O)NC2CC(C)(C)Cc3c2cnn3-c2ccc(C)cc2)OCCO1 (stereo unspecified),inactive,
O=C(COC(=O)c1ccccn1)Nc1cccc2ccccc12,inactive,
COc1cccc(NC(=O)COc2cc(C)cc3oc(=O)cc(C)c23)c1,inactive,
O=C(O)/C=C/c1ccc2c(c1)OCCO2,inactive,
O=C(Nc1nnc(C2COc3ccccc3O2)o1)c1ccc(F)cc1 (stereo unspecified),0.562 µM (active),
O=C(Nc1ccccc1N1CCN(C(=O)c2ccccc2)CC1)c1ccco1,inactive,
COc1ccc2[nH]cc(/C=C(/C#N)S(=O)(=O)c3ccccc3)c2c1,7.08 µM (active),
Cc1cnc(CN(C)C(=O)CC2C(=O)NCCN2Cc2cccc(F)c2F)[nH]1 (stereo unspecified),inactive,
C=CCc1cccc(/C=N/NC(=O)COc2ccc(-n3cnnn3)cc2)c1O,8.91 µM (active),
O=c1c2ccccc2ncn1CCCCOc1ccccc1F,,12.9% [at 1.91 µM] (inactive)
COc1ccccc1N1CCN(S(=O)(=O)c2ccc3c(c2)NC(=O)CS3)CC1,inactive,

Structure (SMILES),Potency,"activity change, negative = inhibition"
CCCCc1ccc(NC(=S)N2CCCC(CO)C2)cc1 (stereo unspecified),15.8 µM (active),
CN(c1ccc2nc3ccccc3c(=O)n2n1)C1CCCCC1,0.398 µM (active),
O=C(N/N=C/c1cccc2cccnc12)[C@H]1C[C@@H]1c1ccccc1,3.55 µM (active),
Cc1nc(S(=O)(=O)c2ccc(Br)cc2)nc2c1CCC2,inactive,
C=CCOc1ccccc1NC(=O)CN1C(=O)CNC1=O,inactive,
COCCCNC(=O)C1CC(=O)N(CCc2ccc(F)cc2)C1 (stereo unspecified),inactive,
Fc1ccc(COc2ccc(-c3nnco3)cc2)cc1,inactive,
CC1CCN(S(=O)(=O)c2ccc3c(ccn3CC(=O)O)c2)CC1,inactive,
O=S1(=O)CCOC[C@H](CC2CCCCC2)N1Cc1ccc(F)cc1,inactive,
Cc1ccccc1N1CC(C(=O)Nc2ccc3c(c2)OCO3)CC1=O (stereo unspecified),inactive,
CC(CN1CCOCC1)OC(=O)c1ccc(Cl)cc1Cl (stereo unspecified),inactive,
COc1cccc(CNS(=O)(=O)c2ccc3c(c2)N(C(C)=O)CCS3)c1,inactive,
CCN(CC)C(=O)COc1coc(CN2CCN(Cc3ccccc3)CC2)cc1=O,inactive,
Cn1c(=O)cc(OCC(=O)N2CCN(c3ccccc3F)CC2)c2ccccc21,inactive,
COc1ccc(C(=O)NCC(=O)N/N=C/c2cccnc2)cc1,inactive,
CC(=O)C1=C(O)C(=O)N(c2ccc(Br)cc2)C1c1ccc([N+](=O)[O-])cc1 (stereo unspecified),inactive,
CCC1(C)Cc2c(sc3nc(SC)[nH]c(=O)c23)CO1 (stereo unspecified),inactive,
CC(=O)c1cccc(NC(=S)N2CCN(S(C)(=O)=O)CC2)c1,inactive,
CCn1c(SCC(=O)NC2=NCCS2)nnc1C(C)NC(=O)c1ccccc1F (stereo unspecified),inactive,
O=C(NC12CC3CC(CC(C3)C1)C2)N1CCCC(CO)C1 (stereo unspecified),inactive,
COc1ccccc1C(=O)Nc1cccc(C(=O)N2CCOCC2)c1,inactive,
Cc1cc(Cl)c2oc(C(=O)N(C)C(C)c3ccccn3)c(C)c2c1 (stereo unspecified),inactive,

Structure (SMILES),Potency,"activity change, negative = inhibition"
O=S(=O)(Nc1ccccc1Cl)c1cccc2nsnc12,inactive,
CCOC(=O)c1ccccc1NC(=O)COC(=O)CCC(=O)N1CCOCC1,inactive,
Cn1cc([N+](=O)[O-])c(C(=O)Nc2cnn(Cc3ccc(F)cc3)c2)n1,inactive,
COCCN1C(=O)N[C@@H](CCc2ccccc2)[C@H](C(C)=O)[C@H]1C,inactive,
Cc1cc(C(C)(C)C)n2nc(C)c(-c3ccccc3)c2n1,inactive,
O=C(O)CCCCCCCCc1cn(CN2C(=O)c3ccccc3C2=O)nn1,inactive,
COc1ccc(CNC(=O)/C(C#N)=C/c2cccc(OC)c2OC)cc1,inactive,
Cc1nc2sc(C(c3ccco3)N3CCOCC3)c(O)n2n1 (stereo unspecified),inactive,
O=C(O)CCCn1c(=O)c2cccn2c2ccc(F)cc21,inactive,
O=c1c(O)c(-c2ccc(O)cc2)oc2ccccc12,7.94 µM (active),
Cc1ccc(Cn2c(NC(=O)c3ccco3)nc3ccccc32)cc1,0.282 µM (active),
Cc1ccccc1CN1CCNC(=O)C1CC(=O)NCCC1=CCCCC1 (stereo unspecified),inactive,
CC(=O)N/N=C/c1cc2c(cc1[N+](=O)[O-])OCO2,inactive,
Cc1ccc(N2C(=O)C3C4C=CC(CC4)C3C2=O)cc1Br (stereo unspecified),inactive,
CCN(CC)CCCNC(=O)c1cc2c(=O)[nH]c3ccc(C)cc3c2s1,inactive,
CCN(CC)S(=O)(=O)c1ccc(-c2cn3ccc(C)cc3n2)cc1,inactive,
COc1ccc2c(Cl)c(C(=O)NCc3ccco3)sc2c1,inactive,
C/C(=N\Nc1nncc2ccccc12)c1ccc(Cl)c([N+](=O)[O-])c1,inactive,
CCc1ccc(N(CC(=O)Nc2sc3c(c2C(=O)OC)CCCC3)S(C)(=O)=O)cc1,inactive,
CN(Cc1ccccc1)C(=O)CCc1ccccc1,inactive,
O=C(Cc1ccccc1)N1CCN(S(=O)(=O)c2ccc([N+](=O)[O-])cc2)CC1,inactive,
N#CC1=C(SCc2ccc(C#N)cc2)N=C(N)C(c2nc(-c3ccccc3)cs2)C12CCCCC2 (stereo unspecified),11.2 µM (active),
